PubChem BioAssay (NCI)
The panel holds about 83,000 compounds, 20% with a hit somewhere; the sample as a whole holds those more often.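 Step 1: grow cells in 96-well plates. Step 2: add test compound at a single concentration. Step 3: incubate 48 h. Step 4: record percent growth.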 Values without a mark were called inactive. Activity calls are given as the source filed them. How the source made its calls: active means growth percent below 10; inactive means the rest.

The molecules below were run on HL-60(TB) leukemia (assay: NCI-60 one-dose screen, 48 h (100 = growth as untreated, 0 = no growth, -100 = all killed)). Conditions: 10 µM unless noted.

Compound	growth
C[C@]12C=CC(=O)C=C1[C@@H](F)C[C@@H]1[C@@H]2[C@@H](O)C[C@@]2(C)[C@H]1CC[C@]2(O)C(=O)CO	107%
CNC(=O)c1cn(C2CC2)c2cc(N3CCN(C(=O)c4cc(OC)c(OC)c(OC)c4)CC3)c(F)cc2c1=O	101%
C#CC#CC#CC#CC#CC#CC#CC#CC[C@H]1OC[C@@H](COC(=O)O[C@@H](C(=O)O[C@H]2C[C@@]3(O)[C@@H](OC(=O)c4ccccc4)[C@@H]4[C@]5(OC(C)=O)CO[C@@H]5C[C@H](O)[C@@]4(C)C(=O)[C@H](OC(C)=O)C(=C2C)C3(C)C)[C@@H](NC(=O)c2ccccc2)c2ccccc2)O1	6.5% (active)
COc1cc(-c2csc(NC(=O)Nc3cc(C(F)(F)F)cc(C(F)(F)F)c3)n2)cc(OC)c1OC	12%
c1ccc(-c2nnc(Nc3ccc4c(c3)OCCO4)o2)c(NCc2ccncc2)c1	6.43% (active)
O=C1c2cc3c(cc2-c2c1c1cc(F)c(F)cc1c(=O)n2CCCn1ccnc1)OCO3	-15.4% (active)
CCOC(=O)c1c(-c2ccccc2)n2c(=O)cc(C)c3c(O)c(O)cc1c32	11.7%
Cc1[nH]c(C2CC(c3ccc(C(F)(F)F)c(F)c3)=NN2c2ccccc2)c(C)c1C(=O)NCC(F)(F)F (stereo not given)	87.6%
COc1ccc(/C=N/NC(=O)c2cnn(CC(O)Cc3ccccc3)c2N)cc1OC1CCCC1 (stereo not given)	105%
CCOC(=O)c1cc2c(n1Cc1cccc(OC)c1)-c1oncc1CCC2	7.26% (active)
CCN(CC)C(=O)C1=C(C)NC(=O)NC1c1ccc2c(c1)OCO2 (stereo not given)	101%
Cc1ccc2nc(N)nnc2c1	125%
O=NN(CC(=O)NNc1ccccc1)CC(=O)NNc1ccccc1	31.6%
COc1cc(/C=N/NC(=S)NNC(=S)NC2CCCCC2)cc(OC)c1OC	104%
Cc1ccc(S(=O)(=O)N/N=C/C2(c3ccccc3)CC2)cc1	98.7%
CCCCCCCCCCSc1ncnc2nc[nH]c12	73.9%
CCCCN1CCN(c2ccc3nc(-c4ccc5nc(-c6ccc(OC)c(OC)c6)[nH]c5c4)[nH]c3c2)CC1	-25.1% (active)
c1ccc(CN2C(c3ccccc3)=Nc3ccccc3C2c2c[nH]c3ccccc23)cc1 (stereo not given)	19.6%
COc1ccc(Cn2cc(COc3cc(/C=C/C(=O)c4cc(OC)c(OC)c(OC)c4)ccc3OC)nn2)cc1	80.3%
COC(=O)c1cccnc1	102%

Compound	growth
CCCCCCC12CCC(=O)N1CCc1cncn12 (stereo not given)	85.4%
CCOC(=O)c1ccc(N2NC(=O)/C(=C/c3ccc([N+](=O)[O-])o3)C2=O)cc1	85.5%
Cc1onc2c(-c3ccccc3)n[nH]c(=O)c12	90.2%
Clc1ccc(-c2nnc(-c3cccc4ccccc34)o2)cc1	112%
COc1ccc2c(c1OC)OCC(CN(C)C)C2=O (stereo not given)	40.1%
Cc1nn(-c2ccc(F)cc2)c2ncnc(Nc3ccc(NC(=O)Nc4ccc(Cl)c(C(F)(F)F)c4)cc3)c12	13.2%
CNC(=O)c1cc(Oc2ccc3nc(NC(=O)Nc4ccc(Cl)c(Cl)c4)sc3c2)ccn1	78.8%
O=C1CC(C(F)(F)F)Cc2nc3ccc(Br)cc3cc21 (stereo not given)	89.8%
COc1ccc(C(=O)N2N=C(c3ccc(Br)cc3)CC2c2cn(-c3ccccc3)nc2-c2ccccc2)cc1 (stereo not given)	32.7%
C/C(Cc1ccc(Cl)cc1)=C(/c1ccc(Cl)cc1)c1ccc(OCCN2CCCC2)cc1	54.7%
CC(=O)c1ccc(NC(=O)CSc2nnc(-c3cc(-c4ccc(Cl)cc4)nc4ccccc34)o2)cc1	91.3%
O=c1c2ccccc2sc2c(NCCN3CCOCC3)nc3ccccc3c12	75.9%
O=C1/C(=C2\SC(=S)N(C3CC3)C2=O)SC(=S)N1C1CC1	104%
CC(C)CC(=O)C(CCc1ccccn1)C(C)C (stereo not given)	108%
COc1ccc(C2NC(=O)c3cc4c(cc3N2)OCO4)cc1 (stereo not given)	-42% (active)
O=C1/C(=C\c2c[nH]c3ccccc23)c2ccccc2N1c1c(Cl)cccc1Cl	-7.81% (active)
O=c1oc2ccc(Br)cc2c(=O)n1-c1ccc(Br)cc1F	-39.1% (active)
COc1ccc(-c2nc3c(c(-c4ccc(Cl)cc4)nn3-c3ccccc3)c(-c3ccc(O)cc3)c2C#N)cc1	22.7%
COc1ccc(C2C=C(c3ccc(OC)c(OC)c3)N=C3SC=CN32)c(Br)c1 (stereo not given)	57.6%
C=CC[N+](C)(C)C	107%
